PubChem BioAssay (EPA / NIEHS)
Calls of active or inactive are those of the source. The calls were made as follows: active = hit-call score of the fitted dose curve at least 0.9, where 1 is the maximum; inactive = score below 0.9.

assay: BSK_BT_PBMCCytotoxicity: PBMC Cytotoxicity Assessment in the BioMAP Diversity Plus: BT Assay (AID 2284225); conditions: primary human B cells with PBMC
Description: BSK_BT is a cell-based, multiplexed-readout assay that uses B cell and peripheral blood mononuclear cells, a human vascular primary cell co-culture, with measurements taken at 24 hours after chemical dosing in a microplate: 96-well plate.BSK_BT_PBMCCytotoxicity is an assay component measured in the BSK_BT assay. It measures dehydrogenase activity, a form of viability reporter, as detected with fluorescence intensity signals by Alamar Blue Reduction technology.Data from the assay component BSK_BT_PBMCCytotoxicity was analyzed at the endpoint, BSK_BT_PBMCCytotoxicity, in the positive analysis fitting direction relative to DMSO as the negative control and baseline of activity. Using a type of viability reporter, gain or loss-of-signal activity can be used to understand cellular changes in viability. To generalize the intended target to other relatable targets, this assay endpoint is annotated to the 'cell cycle' intended target family, where the subfamily is 'cytotoxicity'.
The levels of cell surface (or secreted, indicated by the prefix "s") biomarker endpoints were measured by ELISA. Overt cytotoxicity to cells in confluent adherent cultures (all systems other than the BT system) was assessed by measuring total protein levels using sulforhodamine B (SRB) staining in parallel cultures at the time of biomarker measurements, indicated as SRB endpoints. For proliferation assays for adherent cell types, individual cell types are cultured at sub-confluence and relative cell numbers quantified by SRB staining at time points optimized for each system (48 h: 3C and CASM3C systems; 72 h: BT and HDF3CGF systems; 96 h: SAg system). SRB was performed by staining cells with 0.1% SRB after fixation with 10% TCA and reading wells at 560 nm.Viability and proliferation of PBMC (T cells) was quantified by Alamar Blue reduction for the SAg and BT systems. For PBMC viability (referred to as PBMC Cytotoxicity within the assay endpoint names), cells were plated (75,000/well in a 96-well plate) and then chemical samples added for 1 h before addition of activators, SEB and TSST-1 (20 ng/mL final concentration each). Cells were incubated for 90 h. Then, Alamar Blue (20 uL/well) (Invitrogen, Cat DAL1100) was added for 6 h, and the plates were read with a fluorescence microplate reader at 546/580 nm (excitation/emission). For PBMC proliferation, cells were plated and activated as above but incubated for only 16 h prior to addition of Alamar Blue. Plates were read after 6 h.

| Compound | outcome | AC50 |
| --- | --- | --- |
| CC1OC1C1CCC2(C)OC2C1 (configuration not stated) | inactive |  |
| CC(C)(c1cc(Br)c(OCCO)c(Br)c1)c1cc(Br)c(OCCO)c(Br)c1 | inactive |  |
| CCCCC(CC)COC(=O)c1ccccc1O (configuration not stated) | inactive |  |
| C=CC=CC=CCCCCC | inactive |  |
| S=C(NC1CCCCC1)NC1CCCCC1 | inactive |  |
| CCCCC/C=C\C/C=C\CCCCCCCC(=O)OC |  | 24.3 µM (active) |
| CCOc1nc(F)cc2nc(S(=O)(=O)Nc3c(Cl)cccc3C(=O)OC)nn12 | inactive |  |
| c1ccc2c(c1)ccc1cc3c(ccc4ccccc43)cc12 | inactive |  |
| O=c1c2ccccc2oc2ccccc12 | inactive |  |
| COc1ccc2nc(N)sc2c1 | inactive |  |
| C#CC1(O)CC[C@H]2[C@@H]3CCC4=CCCC[C@@H]4[C@H]3CC[C@@]21C (some centres not stated) |  | 34.3 µM (active) |
| c1ccc2c(c1)ccc1ncccc12 | inactive |  |
| CCO[Si](CCCN=C=O)(OCC)OCC | inactive |  |
| O=C(Nc1ccccc1SSc1ccccc1NC(=O)c1ccccc1)c1ccccc1 |  | 6.24 µM (active) |
| C/C=C\C/C=C/CCCCCCCCOC(C)=O |  | 20 µM (active) |
| CCCCCCCCCCCCCCCC[N+](C)(C)CC |  | 6.46 µM (active) |
| CCCCNc1ccc(NCCCC)c2c1C(=O)c1ccccc1C2=O | inactive |  |
| COCc1c(C(C)C)nc(C(C)C)c(/C=C/[C@@H](O)C[C@@H](O)CC(=O)O)c1-c1ccc(F)cc1 | inactive |  |
| O=C(Cl)c1cc(C(=O)Cl)cc(C(=O)Cl)c1 |  | 28 µM (active) |
| CC(C)C(=O)C(C)C | inactive |  |
| O=Nc1ccc(O)cc1 | inactive |  |
| N#[N+]c1ccc2c(S(=O)(=O)[O-])cccc2c1O | inactive |  |
| C=CCOc1c(Br)cc(Br)cc1Br | inactive |  |
| c1ccc(-c2ccccn2)nc1 | inactive |  |
| C=CCOCC(O)CCl (configuration not stated) | inactive |  |
| C=CC(=O)OCC(Br)CBr (configuration not stated) |  | 20.5 µM (active) |
| CCCCCCCCc1ccc(Nc2ccc(CCCCCCCC)cc2)cc1 | inactive |  |
